Laboratory results taken from the supplement of paper PMC6555819.

tested on: LXRa homodimer (NR concentration 270 nM); assay: PBM binding z-score (relative to random genomic background probes); higher = stronger binding; sequences stand for … in GC…GCGATTGACAGCGTAGAATGAAGG
Summary of the method: (§1)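 Ligand-free nuclear receptor dimers were applied to custom Agilent 4×180K protein-binding microarrays whose double-stranded probes carried direct-repeat seeds, single-nucleotide variants, half-site ablations and random human genomic background sequences in 34-nt variable regions. Incubation lasted 1 h. Binding z-scores were computed against the random background probes from regression-normalized fluorescence.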

Sequence	PBM binding z-score
TCTTGTAGATCAAGCAGGCTAAGAAAGCCTGAGT	-0.525
ACTAGCAGACCAAGGGTCACTCAAGATTAGTCCG	0.341
GCGACTGGGGCAAAGCCGGTTACCATAAGGTTGG	-0.832
ATATGTAGGGTATCGGGTCATTCAGTTTGCGCAT	1.58
CGTCCAAGGTTATAGGAGGTCAGTGAAGACAGAT	5.37
ACTATTAGTTGAGACGAAGGCAACCGATAGGTTG	-0.315
CCGACTGGGGCAGAAGGTTACCATAAGCCAGCCC	-0.41
TCATATAGCTAAACAGGTGAAAGTCCGTAAGTTA	-0.0906
CGAACTAGGTCGGAACAGGACAGTGAAGGATGAT	-0.434
TAGCCTAGGTCATTGGGCCAGTATCGTACGCATC	0.842
TCTCGGAGGACACGAAGGGCAGAGCTTTCCAGAG	-0.59
TCTGCTAGGTCAGTTGGTCAGTTAACGAGCTGCC	-0.414
ACTAGCAGGCCAAGGGTCACTTAAGATTAGTCCG	0.394
CCTCGGGGGACAGAAGGTCAGAGCTGTCCGCTTT	0.464
GCTCGGATGACAAGGTCAGAGCTTTGTCCGTAGA	-0.396
CCTACTGGGCCACCAGGTCATTGATATCAACGTT	0.943
TGAATGAGGTTAAAGAACAGGGAACGTGGCGTCG	-0.259
GCGACTGGGGCATCAGCAGGTTACGATAACTTAA	-0.449
TAGCCTAGGTCATTCAGGAGCCAGTATAGAAAGC	0.522
ACTGACAGGTGAGTGAAGGTAACTCAGCTGGACG	-0.418

Sequence	PBM binding z-score
AATACAGGGTCATCGTAGGCCAGAGGACGCACAG	2.24
CGAACTGGGTCATTGACAGGACAGTGAATAGTAA	0.288
GCTTACGAGTCAAAGGTTATAGCATGAATAGAAT	-0.0276
CCTAGTTGGTCCGGAGGTCACACACCGGATATGA	2.47
TAGCCTAGGTCATGCAGGCCAGTATAGTGTCGGC	0.151
TAGCATAGGTCATGGGCCAGTATACCACGCGAAC	0.897
TCATACAGGTAAAAGGTGAAAGTCGGTGTGGTAA	-0.0272
TCAAGCAGGCCAGAGGGTCACTCAAGAGGTACGG	-0.238
CTACCAAGGTGAACAAGGTCGTCGATTACTATTC	0.0578
TCTGCTAGGTCAACGAGGGTCAGCTAATCTGCTA	0.398
TCTTGTGGATCAGCAGGTTAAGAAAGCTGGCCAA	-0.184
CCTACTGGACCATTCAGAGGTCATTGATCATATG	6.93
ATCGAAAGATCGACGAGGTGAGTATACACCGTTT	-0.368
CCAGACAGGTGAGAAGGTAAGTCAGCCTCGATTA	-0.318
GTGACTGGGGCAAAGCAGGTTACCATAAGGTTGG	0.27
GCTAGCAGGCCATTTGGGTCACTGAATGACGGGC	-0.885
TCATATAGGTAAATGCTAGGTAAAAGTCCGATCT	0.456
ACAGACAGGTGATGAAGGGAACTCAGGCTATCAT	-0.158
GCTAGTTGGTCAGTAAAAGGTCACACCCCGGTCG	4.42
ACTATTTGTTGACTTAGGGCAACCGATACGACGC	0.404

tested on: LXRb:RXRa (NR concentration 270 nM, RXRa partner concentration 90 nM); assay: as above
Summary of the method: as §1

Sequence	PBM binding z-score
TCTTGTAGATCAAGCAGGCTAAGAAAGCCTGAGT	-0.376
ACTAGCAGACCAAGGGTCACTCAAGATTAGTCCG	2.8
GCGACTGGGGCAAAGCCGGTTACCATAAGGTTGG	-0.581
ATATGTAGGGTATCGGGTCATTCAGTTTGCGCAT	3.25
CGTCCAAGGTTATAGGAGGTCAGTGAAGACAGAT	6.47
ACTATTAGTTGAGACGAAGGCAACCGATAGGTTG	-0.554
CCGACTGGGGCAGAAGGTTACCATAAGCCAGCCC	0.494
TCATATAGCTAAACAGGTGAAAGTCCGTAAGTTA	0.338
CGAACTAGGTCGGAACAGGACAGTGAAGGATGAT	-0.642
TAGCCTAGGTCATTGGGCCAGTATCGTACGCATC	2.55
TCTCGGAGGACACGAAGGGCAGAGCTTTCCAGAG	-0.711
TCTGCTAGGTCAGTTGGTCAGTTAACGAGCTGCC	0.323
ACTAGCAGGCCAAGGGTCACTTAAGATTAGTCCG	3
CCTCGGGGGACAGAAGGTCAGAGCTGTCCGCTTT	3.58
GCTCGGATGACAAGGTCAGAGCTTTGTCCGTAGA	0.805
CCTACTGGGCCACCAGGTCATTGATATCAACGTT	1.56
TGAATGAGGTTAAAGAACAGGGAACGTGGCGTCG	1.32
GCGACTGGGGCATCAGCAGGTTACGATAACTTAA	0.641
TAGCCTAGGTCATTCAGGAGCCAGTATAGAAAGC	2.42
ACTGACAGGTGAGTGAAGGTAACTCAGCTGGACG	-0.453

Sequence	PBM binding z-score
AATACAGGGTCATCGTAGGCCAGAGGACGCACAG	4.6
CGAACTGGGTCATTGACAGGACAGTGAATAGTAA	1.86
GCTTACGAGTCAAAGGTTATAGCATGAATAGAAT	2.72
CCTAGTTGGTCCGGAGGTCACACACCGGATATGA	3.37
TAGCCTAGGTCATGCAGGCCAGTATAGTGTCGGC	1.7
TAGCATAGGTCATGGGCCAGTATACCACGCGAAC	4.03
TCATACAGGTAAAAGGTGAAAGTCGGTGTGGTAA	2.18
TCAAGCAGGCCAGAGGGTCACTCAAGAGGTACGG	1.22
CTACCAAGGTGAACAAGGTCGTCGATTACTATTC	1.95
TCTGCTAGGTCAACGAGGGTCAGCTAATCTGCTA	3.04
TCTTGTGGATCAGCAGGTTAAGAAAGCTGGCCAA	0.0295
CCTACTGGACCATTCAGAGGTCATTGATCATATG	3.96
ATCGAAAGATCGACGAGGTGAGTATACACCGTTT	-0.346
CCAGACAGGTGAGAAGGTAAGTCAGCCTCGATTA	0.215
GTGACTGGGGCAAAGCAGGTTACCATAAGGTTGG	0.924
GCTAGCAGGCCATTTGGGTCACTGAATGACGGGC	-0.0353
TCATATAGGTAAATGCTAGGTAAAAGTCCGATCT	0.888
ACAGACAGGTGATGAAGGGAACTCAGGCTATCAT	-0.298
GCTAGTTGGTCAGTAAAAGGTCACACCCCGGTCG	3.74
ACTATTTGTTGACTTAGGGCAACCGATACGACGC	0.344
